The results in this text go back to PubChem BioAssay AID1578 (Sanford-Burnham Center for Chemical Genomics, 2009).

Structures are written as SMILES. In all, about 290,000 compounds went through this assay and about 3,000 (1%) were called active. For the sample, actives were picked, then their nearest neighbours and some compounds at random. A number with no mark means an inactive call. No stated cut-off is given here; in the data, active means inhibition mostly above about 36% (no sharp cut-off); inactive means mostly below about 34%.

This assay can be described thus: NOD1 signaling inhibitors, primary screen, cell-based, luminescence, uHTS (AID 1578).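 Further: HEK-293T reporter cells stimulated with the NOD1 agonist gamma-tri-DAP.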 The following applies: NOD1-driven NF-kB luciferase reporter cells, at 4 µM, stronger effect = higher value. On the technique in general: A reporter such as luciferase makes a cellular process visible.
A word on the inhibition: it is the relative decrease from the control value, in per cent. Take `COc1cccc(/C=C2\Sc3ccc(C(=O)NCc4cccnc4)cc3N(C)C2=O)c1`: the inhibition was 44.2%.
For `COc1ccc(-n2c(-c3ccc(Cl)cc3)c[n+]3c2CCc2ccccc2-3)cc1` the value was 20.5%; for `C/C(=N\N(c1ccccc1)c1ccccc1)c1ccco1`, -19.4%; for `COc1ccc2nc(C)cc(N3CC(C)OC(C)C3)c2c1` (stereo unspecified), 8.1%.
For `Cc1cccc2sc(N(CCCN(C)C)C(=O)c3ccc(S(=O)(=O)N4CCc5ccccc5C4)cc3)nc12` the value was 13%.
For `O=C(Cn1c(=O)oc2cc(S(=O)(=O)N3CCCC3)ccc21)N1CCN(c2ccccn2)CC1` the value was -8%; for `Cc1nc2ccccn2c1C(=O)N=Nc1c(O)n(CCC(C)C)c2ccccc12`, 92% (active).
Consider `CCc1c(C)nc(Nc2nc(C)c3cc(OC)ccc3n2)[nH]c1=O`, for which the inhibition is -42.8%.
For `O=C(CCN1C(=O)/C(=C\c2cccs2)SC1=S)Nc1ccccn1` the value was -42%.
For `CCOc1cc2[nH]c(=O)n(CCC(=O)NCCc3ccccc3)c(=O)c2cc1OCC` the value was -0.5%; for `[O-][n+]1cccc2c(Br)cc(Br)c(O)c21`, 86% (active).
As for `CCOC(=O)c1sc(NC(=O)C(C)Sc2nnc(N)s2)nc1C` (stereo unspecified), the inhibition is -12.9%.
For `CC(Oc1ccc(Cl)cc1Cl)c1nc(-c2ccc(NC(=O)c3ccncc3)cc2)no1` (stereo unspecified) the value was 42.3% (active).
For `COc1ccccc1Nc1nc(N)nc(CN2CCCCC2)n1` the value was -0.3%.
For `CCCCc1ccc(NC(=O)C(=O)NCCN2CCN(C(=O)c3ccc([N+](=O)[O-])cc3)CC2)cc1` the value was 0.1%; for `O=C(Nc1nc2ccccc2[nH]1)c1ccccc1O`, 1.5%; for `Cc1ccc2nc(Cl)c(/C=C/C(=O)c3ccco3)cc2c1`, -0.1%.
With `CCOc1ccc(-c2ccc(SC)nn2)cc1`, the inhibition was 57.2% (active).
The same measure for `COCCCN=C1NN=C(c2cc(C)n(Cc3ccco3)c2C)CS1`: -8.2%; for `CCc1nc(C(N)=O)c2[nH]c(=O)n(-c3ccccc3F)c2n1`: -17%; for `CCc1ccc(NC(=O)CSc2nc3cc(C(=O)OC)ccc3c(=O)n2Cc2ccco2)cc1`: -7.4%.
The same measure for `C=CCn1c(=O)c2ccccc2n2c(SC(C)C(N)=O)nnc12` (stereo unspecified): -5.9%; for `C=CCNC(=S)N/N=C/c1ccc(C(F)(F)F)cc1`: 52.7% (active).
Turning to `O=C(NCC1CCCO1)c1cc2c([nH]c3ccccc32)c(-c2cccc(Br)c2)n1` (stereo unspecified), the inhibition is 33.6%.
For `CC(NC(=O)C1CC=CCC1C(=O)O)C1CC2CCC1C2` (stereo unspecified) the value was -30.7%; for `CCc1ccccc1NC(=O)c1cc(-c2ccc(OC)cc2)on1`, -2%; for `C=C(C)CN(CC)C(=O)CC1C(=O)NCCN1CC(C)(C)C` (stereo unspecified), -7.4%.
The same measure for `CCOC(=O)C1CCN(C(=O)CSCc2nc(-c3ccc(OCC)cc3)oc2C)CC1`: -2.1%.
For the compound `COc1ccc(CNCc2cccc(Oc3ccccc3)c2)cc1`, the inhibition was 65.8% (active).
On to `CC(=O)N1[C@H](Cc2ccccc2)C=C[C@]1(C)C(=O)NCc1ccc(C)o1`, for which the inhibition is 99.7% (active).
With `COc1cc(/C=C/C(=O)OCC(=O)Nc2cc(C)c(C)cc2[N+](=O)[O-])ccc1O`, the inhibition was -8.4%.
For `COc1ccc(CCN2CC(C(=O)NC3CCCCC3)CC2=O)cc1OC` (stereo unspecified) the value was -2%; for `Cc1ccc(C(=O)COC(=O)CN2C(=O)C3C4CC(C(Br)C4Br)C3C2=O)cc1` (stereo unspecified), -29.5%; for `Clc1ccc(-n2nnc(-c3nccs3)n2)cc1Cl`, 110% (active).
For `Cc1ccc(C2=C(O)c3ccccc3C(=O)C2=O)cc1` the value was -31.4%; for `CCc1c(C)c(C#N)c2[nH]c3ccccc3n2c1=S`, 1.4%; for `COc1ccc(N2CCN(S(=O)(=O)c3ccc4c(c3)NC(=O)C(C)C(=O)N4)CC2)cc1` (stereo unspecified), -0.5%.
The same measure for `Fc1ccccc1C1c2[nH]c3ccccc3c2CCN1CCCn1cccn1` (stereo unspecified): 43.5%.
For the compound `Cc1cc(/C=C2\Cc3ccccc3C2=O)c(C)n1-c1ccccc1`, the inhibition is 63.8% (active).
Consider `COc1ccc(S(=O)Cc2ccc(C(=O)NCc3cccc(OC)c3)o2)cc1` (stereo unspecified), for which the inhibition is -16.8%.
The same measure for `Cc1ccccc1N1CCN(C2CCCN(C(=O)c3noc4c3CCCC4)C2)CC1` (stereo unspecified): 6.2%.
For `O=C1ON=C(c2ccccc2)/C1=C/c1ccc(-c2ccccc2[N+](=O)[O-])o1` the value was 46.2%.
In the case of `O=[N+]([O-])c1ccccc1/C=N/Nc1nnc(-c2ccccc2)c(-c2ccccc2)n1`, the inhibition is -36.7%.
As for `Cc1ccc2[nH]c(=O)c3cc(C(=O)NC(C)C)sc3c2c1`, the inhibition is -4.6%.
For `COc1cccc(CN2CCN(C3CCOCC3)CC2CCO)c1` (stereo unspecified) the value was 2.6%.
For `CC1=CN2C(=N)/C(=C/c3ccc(Sc4ccc(C)cc4)o3)C(=O)N=C2S1` the value was -6.2%; for `COc1ccc(C2(c3ccc(OC)cc3)NC(=O)N(CC(=O)Nc3ccccc3C(F)(F)F)C2=O)cc1`, -18.1%.
The same measure for `CCN(CC)S(=O)(=O)c1ccc(-c2ccc(S(=O)(=O)N(CC)CC)cc2)cc1`: 39.7%.
In the case of `COC(=O)NC(NS(=O)(=O)c1ccccc1)(C(=O)OC)C(F)(F)F` (stereo unspecified), the inhibition was -0.4%.
For `COc1ccc(C(=O)CC(=O)Nc2ccc([N+](=O)[O-])cc2)cc1` the value was -14.5%; for `Cc1oc2ccc(O)c(CN(C)C)c2c1C(=O)c1ccccc1`, -26.2%; for `Cc1ccc(C(=O)COC(=O)c2cc(Cl)nc3ccccc23)cc1`, -10.7%.
For `Cc1ccc(-n2c(-c3ccncc3)n[nH]c2=S)cc1C` the value was -5.7%.
For `O=C(CNC(=O)Cn1ccc2ccccc2c1=O)NCCCN1CCN(c2cccc(Cl)c2)CC1` the value was 9.9%; for `CCCOC(=O)c1[nH]c2c(c1C)C(=O)CC(c1ccc(OC)c(OC)c1)C2` (stereo unspecified), -5.9%.
As to `O=C1/C(=C/c2ccc([N+](=O)[O-])cc2)C=C(c2ccccc2)N1c1ccccc1`, the inhibition was -31.4%.
The same measure for `CCOC(=O)Cc1[nH]nc2c1C(c1ccsc1)C(C#N)=C(N)O2` (stereo unspecified): -16.3%; for `CCCC(=O)Nc1nc2c(s1)COc1ccccc1-2`: 48.7%.
Turning to `O=c1c[n+]([O-])c2ccccc2n1OCc1ccccn1`, the inhibition was 0.2%.
As for `COC(=O)c1c(N2C(=O)Nc3ccccc3N2O)sc(C)c1C`, the inhibition was -21.8%.
On to `COc1ccccc1C1C(C#N)=C(N)N(c2cccnc2)C2=C1C(=O)CC(C)(C)C2` (stereo unspecified), for which the inhibition is -21.9%.
For `Fc1ccc(-n2nnnc2-c2ccccc2Cl)cc1`, the inhibition is -26.4%.
For `O=C(c1ccc(N2CCCC2=O)cc1)N1CCN(c2ccc(Cl)cc2)CC1` the value was -4.5%; for `CS(=O)(=O)N(CCC#N)Cc1ccc(C=O)o1`, -32.9%.
For `CC1Sc2ccc(Cl)cc2-c2nc(N)ncc21` (stereo unspecified) the value was 50.5% (active); for `CCN(CC)S(=O)(=O)c1ccc(N/N=C(\C)c2ccncc2)c([N+](=O)[O-])c1`, 31%; for `CCOC(=O)CN1C(=O)S/C(=C/c2ccc(O)c([N+](=O)[O-])c2)C1=O`, -4.5%.
The same measure for `C=CCNC(=O)CN(c1ccc(F)c(Cl)c1)S(C)(=O)=O`: -17.3%; for `CCn1c(=O)n(CC)c2cc(N3CCCC3)c(NC(=O)c3c(F)cccc3F)cc21`: -5.8%; for `CCN(CC)C(=O)c1sc(NC(=S)N2CCN(C(=O)C3CCCO3)CC2)c(C(=O)OC)c1C` (stereo unspecified): 2.3%.
For `CC(=O)Nc1nnc(CSCc2ccccc2F)s1`, the inhibition was -5.5%.
For `CCSc1nc2ccc(OC)cc2cc1C#N` the value was -45.3%; for `O=C(CSc1nc2ncc(Br)cc2[nH]1)c1ccc([N+](=O)[O-])cc1`, -15.6%; for `Cc1nc(N2CCN(S(=O)(=O)c3ccc(Br)cc3)CC2)c2c(C)c(C)sc2n1`, 3.7%.
The same measure for `CC1CCCC(NC(=O)c2ccc(CNc3c(N4CCCC4)c(=O)c3=O)cc2)C1C` (stereo unspecified): -28.2%.
The same measure for `CCN(CC)c1c([N+](=O)[O-])c(=O)n(CC)c2ccccc12`: -5.5%; for `O=C1c2ccccc2NC(c2cccs2)N1NS(=O)(=O)c1ccccc1` (stereo unspecified): -22.6%; for `CC(=O)Nc1ccc(NC(=O)CCOc2cc(C)ccc2C)cc1`: 46.4%.
Turning to `Cc1ccc(C)c(NC(=O)COC(=O)c2cccc3c2C(=O)c2ccccc2C3=O)c1`, the inhibition is 16.2%.
On to `O=C(CSc1nnc(CNC(=O)c2ccc(F)cc2)o1)NCCc1ccccc1`, for which the inhibition is -16%.
For `CC(C)C(=O)N1CCC2(CC1)Oc1ccc(Cl)cc1C(=O)C21CC(c2ccc(Cl)cc2)=NO1` (stereo unspecified) the value was -3.8%; for `COc1ccc(CNCc2ccc3c(c2)OCO3)c(OC)c1OC`, -18%; for `CN1C2CCC1/C(=C\c1ccccc1F)C(=O)/C2=C/c1ccccc1F`, 34.2%.
Turning to `O=C(NC1CCCCCCC1)c1cc(COc2ccc3ncccc3c2)on1`, the inhibition was 44.4% (active).
For `CCN(CC)S(=O)(=O)c1cccc(N=Nc2sc(N)nc2C)c1` the value was 1.1%; for `COc1ccc2cc(C(N)=O)c(=Nc3ccccc3)oc2c1`, 34.9%; for `CCNC(=O)C1CCCc2c1[nH]c1ccc(Cl)cc21` (stereo unspecified), -25.3%.
The same measure for `N#Cc1c(NC(=O)c2ccccc2)sc2c1CCC2`: -29.6%.
The same measure for `O=C(CCN1CCCCO1)N1CCCC(N2CCN(c3ccc(F)cc3)CC2)C1` (stereo unspecified): -8.6%; for `CC(C)C[C@@H](N)c1nnc(SCC(=O)c2ccc(Cl)cc2)o1`: -21.8%; for `CCOc1cccc(-c2nnc3sc(C4CCCCC4)nn23)c1`: 66.8% (active).
On to `O=C(O)CCC(=O)Nc1cccc(-c2nnc(-c3ccccc3)o2)c1`, for which the inhibition is 15.5%.
For `COc1ccc(C(=O)N/N=C/c2ccc(OC)c(COc3ccccc3)c2)cc1` the value was 3.5%; for `CCOC(=O)C1CCN(CCC(=O)Nc2ccc(C)cc2)CC1`, -32.1%.
With `COc1ccc(NC(=O)CCn2cc(C)c3ccccc32)cc1`, the inhibition was -5.7%.
For `Cc1cc(C(=O)NCC2COc3ccccc3O2)c2ccccc2n1` (stereo unspecified) the value was -14.4%; for `COc1cc(N=CC2=C(O)c3ccccc3C2=O)cc(OC)c1`, -21.7%; for `CN1CCCN(C(=O)/C=C/c2ccc(F)cc2)CC1`, -22.5%.
For `CN1CCC(OC(=O)Cc2ccc(Cl)cc2)CC1` the value was -12.1%.
For `O=C(Cn1c(C(F)(F)F)nc2ccccc21)N1CCCC1` the value was -9.5%.
On to `O=C(O)c1ccc(-n2cc(-c3cc4ccccc4oc3=O)[nH]c2=S)cc1`, for which the inhibition is -7.2%.
